# Bioassay records: PubChem BioAssay, PCMD
# Cathepsin G inh: inhibitors of human cathepsin G | purified enzyme, AMC-tetrapeptide fluorescence, pooled mixtures | inhibition, % at 5 µM (by protocol) | 62,000 tested, 0.2% active | AID 581;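 active = inhibition above 20% in each of the two mixture wells holding the compound; inactive = inhibition of 20% or less in either well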;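 note: 0% = enzyme control without mixture and 100% = blank lacking enzyme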
# C1s inh: human complement C1s inhibition. P09871. purified C1s, fluorogenic AMC substrate, pooled mixtures. mean inhibition % of two 10-compound mixtures (active compounds read high), % at 5 µM (by protocol). 62,000 tested, 0.16% active;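 active = inhibition above 20% in each of the two 10-compound mixture wells holding the compound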;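 note: 0% = enzyme wells lacking compound mixture and 100% = no-enzyme blank wells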
# Target sequence (P09871 16-437 limits assumed): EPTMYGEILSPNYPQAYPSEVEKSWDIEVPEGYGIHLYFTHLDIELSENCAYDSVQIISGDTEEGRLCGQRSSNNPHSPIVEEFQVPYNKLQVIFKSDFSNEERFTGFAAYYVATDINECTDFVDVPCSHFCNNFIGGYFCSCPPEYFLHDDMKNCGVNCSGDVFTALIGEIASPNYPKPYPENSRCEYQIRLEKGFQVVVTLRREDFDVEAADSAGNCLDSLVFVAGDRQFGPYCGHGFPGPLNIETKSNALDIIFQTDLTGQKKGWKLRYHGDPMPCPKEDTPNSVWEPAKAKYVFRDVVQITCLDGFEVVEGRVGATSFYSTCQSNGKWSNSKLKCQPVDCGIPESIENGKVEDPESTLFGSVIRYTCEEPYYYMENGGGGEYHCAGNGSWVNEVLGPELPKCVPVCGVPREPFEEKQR
# Target sequence (P09871 438-688 limits assumed): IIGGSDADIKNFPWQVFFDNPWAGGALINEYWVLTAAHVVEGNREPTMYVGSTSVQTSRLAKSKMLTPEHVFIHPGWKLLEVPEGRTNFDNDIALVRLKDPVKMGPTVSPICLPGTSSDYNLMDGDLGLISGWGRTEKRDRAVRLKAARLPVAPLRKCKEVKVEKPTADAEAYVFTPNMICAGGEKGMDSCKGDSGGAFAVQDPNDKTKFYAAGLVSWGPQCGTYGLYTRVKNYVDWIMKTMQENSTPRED
# CatB inh: blocks human cathepsin B protease activity; P07858; purified cathepsin B, fluorogenic substrate, fluorescence; inhibition, %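 (tested at 10 µM)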; 63,000 tested, 0.1% active; AID 453; in the data active = inhibition above about 21%;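 note: 0% = enzyme with no compound and 100% = no enzyme blank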
# CatB mixtures: human cathepsin B inhibition by mixtures. 62,000 tested, 0.06% active. inhibition, %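 (ten-compound pools at 5 µM per compound and 50 µM total)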. P07858. Purified cathepsin B, AMC dipeptide fluorescence, compound mixtures; in the data active = inhibition above about 22%, passing the limit was not always enough; inconclusive = no clear call, values can overlap the other calls;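 note: 0% = enzyme without compound and 100% = no enzyme blank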
# CatS block: blocks human cathepsin S protease activity; P25774; recombinant cathepsin S, AMC dipeptide fluorescence, pooled mixtures; inhibition, %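 (tested at 5 µM per compound within 10-compound mixtures)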; 62,000 tested, 0.06% active; AID 501; in the data active = inhibition above about 32%, passing the limit was not always enough; inconclusive = no clear call, values can overlap the other calls;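 note: 0% = enzyme without compound and 100% = blank without enzyme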
# CatL block: blocks human cathepsin L protease activity. P07711. purified cathepsin L, fluorogenic substrate, fluorescence. inhibition, %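 (tested at 10 µM)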. 58,000 tested, 0.17% active. AID 460; in the data active = inhibition above about 45%;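 note: 0% = enzyme with no compound and 100% = no enzyme blank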
# An asterisk follows results filed as active; ? = inconclusive; nt = no result given. This is a sample that favours compounds with a hit; in the whole collection about 0.58% have one here.
SMILES,Cathepsin G inh,C1s inh,CatB inh,CatB mixtures,CatS block,CatL block
CCN1CCN(C(C(=O)NC2CCCC2)c2ccc(Cl)cc2)CC1 (configuration not stated),8.3,11.6,2.5,2.1,-0.3,7.6
COCCCNC(CC(=O)Nc1ccccc1C(=O)OC)C(=O)O (configuration not stated),14.0,21.8*,7.4,4.8,-1.8,13.7
O=C(c1csc2ccccc12)N1CCCCCC1,-15.6,-63.0,1.7,-18.1,-20.3,4.5
O=c1oc(-c2ccco2)nc2ccccc12,74.3*,47.8*,3.0,-7.7,-0.5,0.4
CCn1c(C)nc2cc(C(=O)n3cc(C(=O)c4cc(F)ccc4O)cn3)ccc21,20.3,25.3*,6.4,2.3,-0.1,24.0
COc1ccc2c(c1)CCc1c(C(=O)Nc3ccc(OC)c(OC)c3)noc1-2,37.1*,18.7,-0.6,5.0,-3.8,-1.0
CCc1cc(=O)oc2cc(C)cc(OC(=O)c3ccco3)c12,17.8,37.8*,-6.7,-0.2,-3.5,9.6
CCOC(=O)Cn1c(-c2nonc2NC(=O)c2ccccc2F)nc2ccccc21,6.0,8.4,1.6,-0.1,-3.8,-14.0
CCOc1ccc(NS(=O)(=O)c2ccc(OCC(=O)N3CCCC3)cc2)cc1,10.8,-8.8,1.6,2.9,0.1,5.5
O=C(CNC(=O)c1ccco1)OC(C(=O)c1ccccc1)c1ccccc1 (configuration not stated),-2.0,-8.9,18.1,?,-0.2,78.1*
Cc1ccc2c(C(=O)CN3CCCCC3CCO)c(C)[nH]c2c1 (configuration not stated),0.6,1.1,3.9,29.5*,21.3,-3.5
CCC(C)C(NCc1cccc(C)c1)C(=O)O (configuration not stated),2.9,6.5,-0.1,0.5,-0.4,-2.5
Cc1nn(-c2ccccc2)c(OC(=O)c2cccs2)c1S(=O)(=O)c1ccccc1,-0.6,-24.4,0.4,-5.0,8.1,11.6
Cc1cc2c(=O)n(Cc3ccco3)c(SCC(=O)c3ccc(Cl)s3)nc2s1,-0.7,1.1,0.6,-3.8,-7.1,-0.8
Nc1nonc1-c1nc2ccccc2n1CC(=O)N1CCN(c2ccc(F)cc2)CC1,1.2,-3.7,36.9*,9.9,4.0,nt
CC1CCN(S(=O)(=O)c2cccc(C(=O)NCc3cccs3)c2)CC1,16.0,23.5*,-1.8,4.2,-5.7,-1.1
CC1CCN(CCCNC(=O)c2cc3c(=O)n(C)c4ccccc4c3n2C)CC1,5.6,-4.7,1.0,0.3,?,-1.4
Cn1c(C(=O)NCCCN2CCOCC2)cc2c(=O)n(C)c3ccccc3c21,-2.5,-2.9,-4.8,1.9,47.3*,10.4
Cn1c(C(=O)NCCN2CCN(Cc3ccccc3)CC2)cc2c(=O)n(C)c3ccccc3c21,-4.3,-5.2,1.1,-0.5,57.8*,19.7
O=C(NCCN1CCOCC1)c1ccc(-c2ccccc2)cc1,5.1,-24.0,1.3,-2.0,-4.6,-4.3
COc1ccc(C(=O)c2no[n+]([O-])c2C(=O)c2ccc(OC)cc2)cc1,0.9,6.1,31.0*,37.0*,8.4,27.6
CC(=O)Nc1nc(=S)n(-c2ccccc2)[nH]1,11.7,13.0,-1.8,3.9,0.6,0.5
COc1cc(OC)cc(C2C(C#N)=C(N)Oc3n[nH]c(-c4cccnc4)c32)c1 (configuration not stated),4.2,0.6,1.5,-0.1,13.2,1.1
CCn1c(SCC(=O)Nc2ccccc2C(=O)OC)nc2c1c(=O)n(C)c(=O)n2C,6.5,-1.4,-3.0,4.1,9.2,8.2
CC(C)(C)OC(=O)N[C@@H](Cc1ccccc1)c1nnc(S(=O)(=O)Cc2ccccc2)o1,82.7*,5.1,0.5,-1.9,-6.2,12.9
SMILES,Cathepsin G inh,C1s inh,CatB inh,CatB mixtures,CatS block,CatL block
CCc1nnc(NC(=O)c2ccc(COc3ccc(C)cc3)o2)s1,1.5,-27.5,1.8,0.0,-12.7,1.7
CCCNC(=O)c1noc2c1CCc1ccccc1-2,60.9*,7.8,4.9,3.8,-2.5,nt
C=CCn1c(O)c(CN2CCOCC2)c(C)c(C#N)c1=O,-1.8,3.0,-2.7,-1.4,4.1,103.4*
Cc1sc2nc(-c3ccco3)oc(=O)c2c1C,10.6,32.2*,-0.4,7.2,2.3,6.0
CCCc1cc(C(=O)NCCc2ccccc2)no1,9.0,8.4,3.9,5.1,8.2,nt
CC(=O)c1c(OC(=O)c2ccco2)c2ccccc2n1C,18.1,41.0*,3.7,5.4,5.3,16.6
Cc1ccc(C2NC(=O)c3c(sc4c3CCN(C)C4)N2)s1 (configuration not stated),7.0,7.7,1.8,-0.4,-3.3,55.0*
COc1ccccc1N1CCN(S(=O)(=O)c2c(C)ccc3nsnc23)CC1,15.1,11.2,4.4,-4.6,8.3,9.9
CCOc1ccc(NS(=O)(=O)c2ccc(NS(C)(=O)=O)cc2)cc1,6.2,-8.4,1.7,4.5,-7.3,76.2*
Nc1cc(OC(=O)c2cccs2)nn1S(=O)(=O)c1ccc(F)cc1,17.9,17.4,55.6*,55.3*,-1.5,-3.3
CC1CCN(S(=O)(=O)c2cccc(C(=O)Nc3ccccn3)c2)CC1,-6.3,-77.9,0.6,-3.3,-5.9,9.7
O=C(c1csc2ccccc12)n1cccn1,52.0*,49.7*,1.8,7.8,3.0,8.4
O=C(Nc1ccccn1)C1CCN(S(=O)(=O)c2cccc3nonc23)CC1,7.0,2.1,-0.3,0.2,0.7,18.0
O=C(CCS(=O)(=O)c1cccc2nonc12)N1CCN(c2ccc(F)cc2)CC1,-0.8,-12.5,4.3,0.5,-4.2,-3.5
O=C(NCCc1ccccc1)c1noc2c1CCc1ccccc1-2,101.0*,26.4*,4.5,1.2,11.8,20.7
CCOc1ccc(CCNC(=O)Cn2c(-c3nonc3N)nc3ccccc32)cc1OCC,-5.8,-15.6,64.5*,51.0*,3.2,51.7*
O=C(COC(=O)CCC(=O)c1ccc(F)cc1)Nc1ccc(N2CCOCC2)cc1,2.6,5.4,0.1,0.3,7.7,0.1
O=C(COC(=O)C1(c2ccccc2F)CCCC1)NC1CCS(=O)(=O)C1 (configuration not stated),-1.5,-10.7,6.7,0.9,-1.3,-0.8
Cc1ccc(OCC(=O)Nc2ccc(N3CCOCC3)cc2)cc1,44.9,60.0*,3.1,2.5,-5.2,5.2
Cn1c(C(=O)NCCCN2CCN(c3ccccc3F)CC2)cc2c(=O)n(C)c3ccccc3c21,4.0,12.3,3.8,4.5,34.0,5.8
COc1ccccc1N(CC(=O)NC1CCCCC1)C(=O)CCC(=O)Nc1ccccn1,1.2,0.0,5.3,-2.3,4.7,-5.4
CN1CCN(S(=O)(=O)c2ccc(Br)s2)CC1,-2.8,-2.4,3.4,1.2,8.9,97.1*
COc1ccc2c(c1)CCc1c(C(=O)NCCc3ccc(OC)c(OC)c3)noc1-2,52.3,-15.5,1.9,0.5,-1.2,8.6
CCC(C)[C@@H](NC(=O)OC(C)(C)C)c1nnc(S(=O)(=O)Cc2cccc(C)c2)o1 (some centres not stated),10.3,15.3,33.7*,22.8*,2.7,76.0*
